Shown are actives, neighbours in structure and some others; about 11% of the full set was active somewhere.
HPGD block: inhibitors of human 15-hydroxyprostaglandin dehydrogenase (HPGD); purified HPGD, NADH fluorescence kinetic, PGE2 substrate; Potency, µM, usual class: inhibitors; actives 4.3% (n = 150,000); AID 894; active = well fitted inhibition curve with a large enough effect, not every such curve was filed as active; inconclusive = small, poorly fitted or top-dose-only effect, or another doubt; inactive = no such curve, though single readings can be large or run the other way
Target sequence (P15428 whole entry, looked up): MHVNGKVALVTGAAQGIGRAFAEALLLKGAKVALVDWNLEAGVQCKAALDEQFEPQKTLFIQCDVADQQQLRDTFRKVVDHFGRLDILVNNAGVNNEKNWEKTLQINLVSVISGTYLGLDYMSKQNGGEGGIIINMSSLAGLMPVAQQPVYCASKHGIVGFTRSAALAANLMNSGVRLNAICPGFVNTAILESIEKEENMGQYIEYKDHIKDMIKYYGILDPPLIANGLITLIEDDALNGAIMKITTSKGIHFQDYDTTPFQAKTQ
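20 nM HPGD preincubated 15 min at room temperature with compound in 50 mM Tris-HCl pH 8, 0.01% Tween 20. Started with 1 mM NAD+ and 30 uM prostaglandin E2; NADH fluorescence (360/450 nm) read 5 times over 30-s intervals, last minus first.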
HTT aggregate: reduces HttQ103-GFP aggregates in PC12 cells; PC12 HttQ103-GFP aggregates, Acumen cytometry, 40 h; Potency, µM (highest dose often 46.1 µM), most hits filed as inhibitors; actives 1.1% (n = 220,000); also: nearly all actives have a fitted effect of over 60% in size
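Aggregates are detected as GFP objects 1–25 µm with signal 6 STDEV over background in lysates of induced PC12 cells. These carry Huntingtin exon 1 with 103 glutamines fused to GFP under an ecdysone promoter; compounds titrated.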
ALDH1A1 block: inhibitors of human aldehyde dehydrogenase 1A1. P00352. Purified ALDH1A1, NADH fluorescence, propionaldehyde substrate. Potency, µM (titrated, usually from 75.3 µM), most hits filed as inhibitors. actives 7.3% (n = 220,000). AID 1030; active = well fitted inhibition curve with a large enough effect, not every such curve was filed as active; inconclusive = small, poorly fitted or top-dose-only effect, or another doubt; inactive = no such curve, though single readings can be large or run the other way
Target sequence (P00352 whole entry, looked up): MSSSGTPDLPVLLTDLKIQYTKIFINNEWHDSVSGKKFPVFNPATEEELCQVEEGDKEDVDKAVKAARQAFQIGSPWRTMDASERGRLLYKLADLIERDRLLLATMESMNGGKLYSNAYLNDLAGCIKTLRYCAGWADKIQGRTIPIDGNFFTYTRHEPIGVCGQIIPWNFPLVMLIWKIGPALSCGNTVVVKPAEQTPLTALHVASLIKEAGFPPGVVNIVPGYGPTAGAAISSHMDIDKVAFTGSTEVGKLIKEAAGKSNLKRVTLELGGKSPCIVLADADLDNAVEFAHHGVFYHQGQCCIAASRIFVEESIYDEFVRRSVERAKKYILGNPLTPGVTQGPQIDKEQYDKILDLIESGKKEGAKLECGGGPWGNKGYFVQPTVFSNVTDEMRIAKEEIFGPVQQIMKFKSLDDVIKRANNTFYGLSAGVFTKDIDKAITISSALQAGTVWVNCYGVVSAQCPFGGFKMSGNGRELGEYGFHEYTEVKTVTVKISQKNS
HTT cytoprotect: protects HTT-Q103 PC12 cells, measured by ATP. Potency, µM (titrated, usually from 56.4 µM), hits mostly activators. PC12 HTT-Q103 induced, cytoprotection, ATP luminescence, 40 h. actives 0.14% (n = 230,000). AID 1471; also: nearly all actives have a fitted effect of over 45% in size
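Compounds added alongside 100 nM tebufenozide, which induces toxic Q103 huntingtin exon 1-GFP in stable PC12 cells; surviving cells quantified by luminescent ATP measurement. Medium: phenol red-free DMEM, 5% equine and 5% calf serum.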
CBFb-RUNX1 inh: blocks binding between human CBF-beta and RUNX1; AlphaScreen CBFb-His/RUNX1-biotin binding, biochemical; Potency, µM (top dose mostly 59.8 µM), most hits filed as inhibitors; 230,000 tested, under 10 active
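AlphaScreen proximity signal reports loss of binding between His-tagged CBF-beta and biotin-labelled RUNX1, each at 30 nM. Proteins are pre-associated for 20 minutes, compounds added for 15 minutes, then beads for 90 minutes, all at ambient temperature.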
PNC inhibitor: perinucleolar compartment assembly inhibition; PC3M PTB-GFP, PNC prevalence imaging, 16 h; stronger effect = lower value; AID 2417; activity change (PNC), negative = inhibition, % at 10 µM; actives 3.1% (n = 140,000);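 active = readout at or below -70, meaning at least 70% loss of cells showing the perinucleolar compartment, a nuclear body marking cancer cells; inconclusive = readout between -30 and a set limit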
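Compounds are pinned in duplicate onto adhered PC3M cells stably expressing GFP-tagged PTB and incubated 16 h at 37 C. Cells are then fixed, nuclei stained with Hoechst, and PNC-positive cells counted.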
Numbers stand for hits; 0 = inactive; ? = inconclusive; - = not tested or not shown; [ ] = dose if it differs, or a comment. Unless noted, calls follow the shape of the dose curve; as a rule, active = well fitted curve in the direction sought with a large enough effect; inconclusive = small, poorly fitted or top-dose-only effect, or another doubt; inactive = no such curve, though single readings can be large; an effect the other way counts as inactive or inconclusive.

SMILES	HPGD block	HTT aggregate	ALDH1A1 block	HTT cytoprotect	CBFb-RUNX1 inh	PNC inhibitor
CCCCN(Cc1cc2ccccc2[nH]c1=O)C(=O)c1ccccn1	0	0[9.22 µM]	0	0	0	0
CC1CCN(C(=O)Cn2cc(C#N)c3ccccc32)CC1	0	0	?	0[1.9 µM]	0	0
N=c1nc(N2CCCCC2)cc(N)n1O	0	0	0	?	0	-114.6
COc1ccc(CC(=O)Nc2nc3ccc(F)cc3s2)cc1S(=O)(=O)N1CCOCC1	0	?	20µM	0[10 µM]	0	?
CC(C)CN1CCCC2(CCN(C(=O)c3cnccn3)CC2)C1	0	-	?	0	-	-
C=CCc1ccccc1OCCn1ccnc1	0	0	0	0[0.074 µM]	0	0
FC(F)(F)c1cc(NC(=S)Nc2ccc3cc4ccccc4cc3c2)cc(C(F)(F)F)c1	0	-	0	0	0	-
COc1cccc(-c2nn[nH]n2)c1O	0	0	0	-	0	0
CCOc1cc(CO)cc(Br)c1OCC(N)=O	-	0	0	0	0	-
CCN(CC)c1ccc2cc(-c3nc(-c4ccc(OC)cc4)cs3)c(=O)oc2c1	0	2.8µM	0	0[10 µM]	?	0
COc1ccc(C(=O)c2oc3ccc(OC)cc3c2N)cc1	0	0	?	0[10 µM]	0	0
COc1ccc2c(c1)C(=O)[C@@H](OC(=O)NCCOc1ccccc1)[C@H](c1ccc(OC)c(Br)c1)O2	0	-	0	0	0	-
Cc1ncsc1C(=O)N1CCCC(CNS(=O)(=O)c2cccs2)C1 (centres undefined)	-	0[9.22 µM]	0	0[10 µM]	0	-
COc1ccc(-c2cc(=O)oc3c(C)c(OCc4nn[nH]n4)ccc23)cc1	?	0	?	0	0	0
O=C(Nc1ccccc1)N1CC2(CCN(C(=O)c3cc(C(F)(F)F)cc(C(F)(F)F)c3)CC2)C1	0	-	0	0	-	-
COc1ccc(NCc2ccc(OC)c(OC)c2)cc1	0	0	28µM	0	0	0
Cc1cccn2c(CN(C)CCC3CCCCO3)c(C(=O)N3CCCCC3)nc12 (centres undefined)	-	0	3.2µM	0	0	-
CCOCC(=O)Nc1cccc(NC(C)=O)c1	0	0	0	0	0	?
CC(C)C[C@@H](CC(=O)N[C@@H](CCCN)CC(=O)N[C@@H]1CCNC[C@H]1C(=O)N[C@H](CC(=O)N[C@@H](CCC(=O)O)CC(=O)O)CC(C)C)NC(=O)[C@@H]1CCCC[C@H]1N	0	-	?	0[1.9 µM]	0	-
COc1cc(S(=O)(=O)N(Cc2ccc(C)cc2)C2CCCCC2)ccc1-n1cnnn1	0	0	?	0	0	0
COc1ccc(S(=O)(=O)N2CCOCC2)cc1NC(=O)c1cc2c(s1)CCCC2	?	0	4µM	0[10 µM]	0	0
COc1cccc(/C=N/NC(=O)c2cc3cc([N+](=O)[O-])ccc3s2)c1O	28.2µM	?	0	-	-	?
O=S(=O)(NC1CCCCC1Nc1ccccc1)c1ccccc1 (centres undefined)	0	0	?	?	0	?
CCOC(=O)C(C)Sc1nc2c(c(=O)[nH]c(=O)n2C)n1Cc1ccc(Cl)cc1 (centres undefined)	?	0	18µM	0	0	0
CCOC(=O)N/N=C/c1cn(Cc2ccc(F)cc2)c2ccccc12	-	0[9.22 µM]	-	0[10 µM]	0	-
SMILES	HPGD block	HTT aggregate	ALDH1A1 block	HTT cytoprotect	CBFb-RUNX1 inh	PNC inhibitor
O=C(N/N=C/c1sc(N2CCCCC2)nc1-c1cccs1)C1CC1	-	0	22µM	0[10 µM]	0	-
Cc1cc(C)c(C#N)c(SCCS(=O)(=O)Cc2ccccc2)n1	0	0	6.31µM	0	0	0
CC(C)CCNC(=O)C(=O)NCCC1=CCCCC1	0	0	0	0[10 µM]	0	0
CC(C)CNC(=O)c1ccc(NC(=O)c2cccs2)cc1	18µM	0	0	-	0	0
COC(=O)C1=C[C@@H](C(=O)OC)C2C3=C(C(=O)[C@@]2(C)NC(=O)c2ccccc2)[C@H](C)n2c(=O)n(C)c(=O)n2[C@@H]3C1 (some centres undefined)	-	-	-	-	0	-
CC(C)(C)c1nc(SCC(=O)Nc2ccc3c(c2)OCCO3)c2ccccc2n1	0	0	0	0	0	?
COc1ccc(N2CCn3c2nc2c3c(=O)n(CCCc3ccccc3)c(=O)n2C)c(OC)c1	0	11.2µM	20µM	0[0.074 µM]	0	0
CCOC(=O)Nc1nc(-c2ccccc2)c(C(=O)c2ccccc2)s1	0	?	?	0	0	-82.9
CNCC(=O)N(CC(C)C)c1c(N)n(CC(C)C)c(=O)[nH]c1=O	-	0	0	0	0	-
O=C1C2C3C=CC(C3)C2C(=O)N1/N=C/c1cn(Cc2ccc(F)cc2)c2ccccc12 (centres undefined)	0	0	25µM	0	0	0
CC[C@]1(c2ccccc2)NC(=O)N(C)C1=O	0	-	0	0	0	-
Cc1cc2nc(C3CCN(CC4COc5ccccc5O4)CC3)[nH]c2cc1C (centres undefined)	0	0	0	0[10 µM]	0	-82.3
O=C(NCc1cccnc1)Nc1ccc2c(c1)OCO2	-	0	0	-	0	-
c1ccc(-c2cnc(-c3cccnc3)o2)cc1	?	0[9.22 µM]	?	0	0	-84
COc1cc2cc3c4c(cc(OC)c(OC)c4c2cc1OC)CCN3C	?	-	?	0[1.9 µM]	?	-
O=C(Nc1c2c(nn1-c1ccc(F)cc1)CS(=O)(=O)C2)C12CC3CC(CC(C3)C1)C2	0	0	4µM	0	0	0
O=C(CCNC(=O)c1ccccc1)N/N=C/c1ccc([N+](=O)[O-])cc1	-	0	0	0	0	-
CC(C)[C@@H]1[C@H]2CC[C@H](C2)[C@H]1N	0	-	0	0	0	-
Cn1c(=O)c(=O)n(C)c2cc(S(=O)(=O)NCc3ccc(Cl)cc3)ccc21	-	0	?	0	0	-
CC(C)(C)c1ccc(-c2nnc3sc(-c4ccccn4)nn23)cc1	28µM	0	?	0	?	0
CC(=O)N1[C@H](C)C=C[C@]1(Cc1ccccc1)C(=O)NCc1ccc(C)o1	14µM	-	?	0	0	-
O=C(NCC1CCCO1)c1ccc2c(=O)n(CC3CCCO3)c(=S)[nH]c2c1 (centres undefined)	0	0	11µM	0	0	?
CC(C)S	0	-	0	0	0	-
CC1CCc2nc(N)c(C#N)c(-c3cccnc3)c2C1 (centres undefined)	0	2µM	?	0[10 µM]	0	0
Cn1c(=O)c(CCc2ccccc2)nc2cnc(OCc3ccccc3)nc21	-	-	11µM	0	-	-
SMILES	HPGD block	HTT aggregate	ALDH1A1 block	HTT cytoprotect	CBFb-RUNX1 inh	PNC inhibitor
CCN(CC)c1ccc2cc(-c3nnc(-c4ccccc4)o3)c(=O)oc2c1	0	7.1µM	?	0[10 µM]	0	-100
COc1ccc(NC(=S)NCc2ccc(S(N)(=O)=O)cc2)c(OC)c1	14.1µM	0	?	0[10 µM]	0	0
Cc1ccc(C(=O)N/N=C\C=C\c2ccccc2[N+](=O)[O-])cn1	-	0	7.94µM	0	0	-
CCOc1ccc(-n2cnnn2)cc1S(=O)(=O)NC1CC1	0	0[9.22 µM]	0	0	0	0
CCCCCCCCCCCCCCCC(=O)NC(C)C	0	-	0	0	0	-
CN1CCN(C(=O)c2ccc(CN(c3ccccc3)S(=O)(=O)c3ccccc3)cc2)CC1	-	0[9.22 µM]	0	0[10 µM]	0	-
N=C1C(c2nc3ccccc3[nH]2)=C(O)CN1c1ccc(CC(=O)O)cc1	0	0	23.8µM	0	0	0
CC1CCN(C(=O)Cn2cc(C(=O)C3CC3)c3ccccc32)CC1	0	0	0	0[10 µM]	0	-103

Bioassay records: PubChem, National Center for Advancing Translational Sciences (NCATS)
